Results filed as inconclusive are left out. The source made the active and inactive calls. Unless noted, the call rests on the fitted dose curve; in most records, active means well fitted inhibition curve with a large enough effect; inconclusive means small, poorly fitted or top-dose-only effect; inactive means no such curve, though single readings can be large or run the other way.

A short description of one assay: High-throughput drug toxicity screening in the BPDCN cell line Cal-1 (AID 1224825; call rule not given here;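 further: cells exposed to compounds for 48 h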). The following applies: Cal-1 BPDCN cell viability, qHTS; at 45.8 µM (top of the series) unless noted. The procedure, abridged:
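Viability of the BPDCN line Cal-1 is measured as ATP-based luminescence (CellTiter-Glo) following 48 h incubation with compounds. Percent activity uses DMSO-treated wells as 100% and 9.2 uM bortezomib as 0%.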
In general terms: Quantitative high-throughput screening tests each substance at several concentrations.
As to `CCOC(=O)N1CCN([N+]([O-])=NOc2ccc([N+](=O)[O-])cc2C#N)CC1`, the viability (% of control) amounted to 10.9%. In the case of `C[C@H]1[C@@H](OC(=O)CCC(=O)O)O[C@@H]2O[C@@]3(C)CC[C@@H]4[C@H](C)CC[C@@H]1[C@@]24OO3`, the viability (% of control) amounted to 5.3%. As for `C[C@]12CCC(=O)C=C1[C@@H]1CC1[C@H]1[C@H]3[C@@H]4C[C@H]4[C@@]4(CCC(=O)O4)[C@@]3(C)CC[C@H]12` (stereo partly drawn), the viability (% of control) is 92.9%. On the same count and under the same terms, as for `COc1ccc(CCC(=O)c2c(O)cc(O[C@@H]3O[C@H](CO)[C@@H](O)[C@H](O)[C@@H]3O[C@@H]3O[C@@H](C)[C@H](O)[C@@H](O)[C@@H]3O)cc2O)cc1O`, the figure is 106%. `C[C@H](NCc1ccc(OCc2cccc(F)c2)cc1)C(N)=O`: the viability (% of control) was 4.81%. With `CC(=O)[C@]1(O)Cc2c(O)c3c(c(O)c2[C@@H](O[C@H]2C[C@H](N)[C@@H](O)[C@H](C)O2)C1)C(=O)c1ccccc1C3=O`, the viability (% of control) is 4.63%.

`CC(C)(O)CC[C@@H](O)[C@](C)(O)[C@H]1CC[C@@]2(O)C3=CC(=O)[C@@H]4C[C@@H](O)[C@@H](O)C[C@]4(C)[C@@H]3CC[C@]12C`: the viability (% of control) turned out to be 104%. Turning to `C[C@@H](NCc1cc2ccccc2[nH]1)c1cccc2ccccc12`, the viability (% of control) amounted to 108%.

With `CC(C=CC1=C(C)CCCC1(C)C)=CC=CC(C)=CC(=O)Nc1ccc(O)cc1`, the viability (% of control) came out at 4.87% [at 92.2 µM].

For the compound `CC(C)C[C@H](NC(=O)CNC(=O)c1cc(Cl)ccc1Cl)B1OC(=O)CC(CC(=O)O)(C(=O)O)O1` (stereo partly drawn), the viability (% of control) was 3.61%. On the same count and under the same terms, as for `Cc1cn([C@@H]2O[C@H](CO)[C@@H](O)[C@H]2F)c(=O)[nH]c1=O`, the figure is 72.5%; as for `c1cncc(CN2CCC(n3ncc4c(N5CCOCC5)nc(-c5ccc6[nH]ccc6c5)nc43)CC2)c1`, 9.02%. Still for that read-out and setting: the same measure for `O=C(c1ccc(F)cc1)N1CCC[C@H](c2nc(-c3ccc(F)cc3)no2)C1`: 111%. On to `CCCCCCCCCCCCc1ccc(S(=O)(=O)Nc2nncs2)cc1`, for which the viability (% of control) was determined as 105%. For the compound `COc1ccc(C(C)=O)c(O)c1`, the viability (% of control) stood at 35.9%. `O=C(C=Cc1ccc(CN(CCO)CCc2c[nH]c3ccccc23)cc1)NO`: the viability (% of control) was 3.46%. Take `COc1cc(C)c(C=CC(C)=CC=CC(C)=CC(=O)O)c(C)c1C`: the viability (% of control) was 94.9%. For `C[C@H](O)[C@@H]1C(=O)N2C(C(=O)O)=C(S[C@@H]3CN[C@H](CNS(N)(=O)=O)C3)[C@@H](C)[C@@H]12`, the viability (% of control) was determined as 112%.

Turning to `C#C[C@]1(O)CC[C@@H]2[C@@H]3CCC4=CC(=O)CC[C@@H]4[C@H]3CC[C@@]21CC`, the viability (% of control) was found to be 114%.

Another assay in a line: qHTS assay for measurement of the activity of small molecule inhibitors on Zika virus induced Caspase-3 activity in human iPSC derived neural progenitor cells (hNPCs) (AID 1224857). Further: % of control where 0% means no effect; nearly all actives have a fitted effect of over 65% in size. The following applies: hNPCs ZIKV-induced caspase-3/7, Caspase-Glo luminescence, 6 h; series mostly up to 45.7 µM; activity change, negative = inhibition: at the top concentration. The gist of the method: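 Cells were plated at 350 per well and grown 16 to 20 hours. Compound pretreatment lasted one hour, after which ZIKV (2 FFU/cell) was added for 6 hours. Percent inhibition was normalized between uninfected and infected controls.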
In the case of `O=C(O)CCCCCC(=O)NN=C1CCCC1`, the “activity change, negative = inhibition” value is -2.46% (inactive). Regarding `CC(C)(C)[N+]([O-])=Cc1ccc(S(=O)(=O)O)cc1S(=O)(=O)O`, the “activity change, negative = inhibition” value was 40.3% (inactive). As to `C[C@@]12C[C@@]3(O)O[C@@H](O1)[C@]1(COC(=O)c4ccccc4)[C@@H]3C[C@@]12O[C@@H]1O[C@H](CO)[C@@H](O)[C@H](O)[C@@H]1O`, the “activity change, negative = inhibition” value was -17.7% (inactive). For the compound `Cc1cncc2cccc(S(=O)(=O)N3CCCN(C(=O)CN)C[C@@H]3C)c12`, the “activity change, negative = inhibition” value is -3.3% (inactive).

In the case of `O=C(O)C=Cc1ccc(Cn2ccnc2)cc1`, the “activity change, negative = inhibition” value was -1.47% (inactive).

As for `O=C(CN1C(=O)C2(CCCC2)NC[C@H]1c1cc(F)cc(F)c1)Nc1ccc2c(c1)C[C@@]1(C2)C(=O)Nc2ncccc21`, the “activity change, negative = inhibition” value was 10% (inactive). In the case of `CCN1CCN(C(=O)N[C@H](C(=O)N[C@@H]2C(=O)N3C(C(=O)O)=C(CSc4nnnn4C)CS[C@@H]23)c2ccc(O)cc2)C(=O)C1=O`, the “activity change, negative = inhibition” value is -0.587% [at 15.2 µM] (inactive). `Cc1ccc(-n2[nH]c(C)c(N=Nc3cccc(-c4cccc(C(=O)O)c4)c3O)c2=O)cc1C`: the “activity change, negative = inhibition” value was 16.8% (inactive). As to `NC(=NCCCCCCN=C(N)N=C(N)Nc1ccc(Cl)cc1)N=C(N)Nc1ccc(Cl)cc1`, the “activity change, negative = inhibition” value was -5.93% (inactive).

`C=C(C)[C@@H]1CC[C@]2(C)CC[C@]3(C)[C@H](CC[C@@H]4[C@@]5(C)CC[C@H](O)C(C)(C)[C@H]5CC[C@]43C)[C@@H]12`: the “activity change, negative = inhibition” value is 33.4% (inactive). As for `O=C1NC(O)CCN1[C@@H]1O[C@H](CO)[C@H](O)[C@H]1O` (stereo partly drawn), the “activity change, negative = inhibition” value is -11.4% (inactive). `NS(=O)(=O)OC[C@@H]1C[C@@H](n2ccc3c(N[C@H]4CCc5ccccc54)ncnc32)C[C@H]1O`: the “activity change, negative = inhibition” value was -11.2% (inactive). In the case of `Cc1cc(-c2nnc3n2CCCCC3)c(C)n1-c1ccccc1`, the “activity change, negative = inhibition” value is 23.7% (inactive). For the compound `NC(=O)Nc1sc(-c2ccc(F)cc2)cc1C(N)=O`, the “activity change, negative = inhibition” value was 29.6% (inactive). `C=C1CCC2[C@](C)(CO)C(O)CC[C@]2(C)C1CC=C1C(=O)OCC1O` (stereo partly drawn): the “activity change, negative = inhibition” value was -0.347% [at 92.8 µM] (inactive). On the same count and under the same terms, the same measure for `CC[C@H]1OC(=O)[C@H](C)[C@@H](O[C@H]2C[C@@](C)(OC)[C@@H](O)[C@H](C)O2)[C@H](C)[C@@H](O[C@@H]2O[C@H](C)C[C@H](N(C)C)[C@@H]2O)[C@](C)(OC)C[C@@H](C)C(=O)[C@H](C)[C@@H](O)[C@]1(C)O`: -3.41% (inactive); for `Cc1ccc2nc(NCCN)c3ncc(C)n3c2c1`: 175% (inactive); for `CCc1cc(C(C)=NOCc2ccc(C3CCCCC3)c(C(F)(F)F)c2)ccc1CN1CC(C(=O)O)C1`: 33.9% (inactive). Still for that read-out and setting: the same measure for `COc1cc(C(=O)NC2CCN(C)CC2)ccc1Nc1ncc2c(n1)N(C1CCCC1)CCC(=O)N2C(C)C`: 87.9% (inactive); for `CC(C=CC=C(C)C=CC1=C(C)CCCC1(C)C)=CC=CC=C(C)C=CC=C(C)C=CC1=C(C)CCCC1(C)C`: 46.2% (inactive); for `CCOC(=O)N1CCN([N+]([O-])=NOc2ccc([N+](=O)[O-])cc2C#N)CC1`: 83.1% (inactive).

For `C[C@H]1[C@@H](OC(=O)CCC(=O)O)O[C@@H]2O[C@@]3(C)CC[C@@H]4[C@H](C)CC[C@@H]1[C@@]24OO3`, the “activity change, negative = inhibition” value was 87.3% (inactive). For the compound `C[C@]12CCC(=O)C=C1[C@@H]1CC1[C@H]1[C@H]3[C@@H]4C[C@H]4[C@@]4(CCC(=O)O4)[C@@]3(C)CC[C@H]12` (stereo partly drawn), the “activity change, negative = inhibition” value is 7.76% (inactive). Consider `COc1ccc(CCC(=O)c2c(O)cc(O[C@@H]3O[C@H](CO)[C@@H](O)[C@H](O)[C@@H]3O[C@@H]3O[C@@H](C)[C@H](O)[C@@H](O)[C@@H]3O)cc2O)cc1O`, for which the “activity change, negative = inhibition” value is -17.1% (inactive). As for `C[C@H](NCc1ccc(OCc2cccc(F)c2)cc1)C(N)=O`, the “activity change, negative = inhibition” value is -0.0095% (inactive). In the case of `CC(=O)[C@]1(O)Cc2c(O)c3c(c(O)c2[C@@H](O[C@H]2C[C@H](N)[C@@H](O)[C@H](C)O2)C1)C(=O)c1ccccc1C3=O`, the “activity change, negative = inhibition” value is 45.1% (inactive). `CC(C)(O)CC[C@@H](O)[C@](C)(O)[C@H]1CC[C@@]2(O)C3=CC(=O)[C@@H]4C[C@@H](O)[C@@H](O)C[C@]4(C)[C@@H]3CC[C@]12C`: the “activity change, negative = inhibition” value was 0.396% (inactive). Take `C[C@@H](NCc1cc2ccccc2[nH]1)c1cccc2ccccc12`: the “activity change, negative = inhibition” value is -6.91% (inactive). Same read-out and setting: as for `CC(C=CC1=C(C)CCCC1(C)C)=CC=CC(C)=CC(=O)Nc1ccc(O)cc1`, the figure is 24% [at 92.8 µM] (inactive).

As to `CC(C)C[C@H](NC(=O)CNC(=O)c1cc(Cl)ccc1Cl)B1OC(=O)CC(CC(=O)O)(C(=O)O)O1` (stereo partly drawn), the “activity change, negative = inhibition” value was -11.2% (inactive). Same read-out and setting: the same measure for `Cc1cn([C@@H]2O[C@H](CO)[C@@H](O)[C@H]2F)c(=O)[nH]c1=O`: 42.2% (inactive). In the case of `c1cncc(CN2CCC(n3ncc4c(N5CCOCC5)nc(-c5ccc6[nH]ccc6c5)nc43)CC2)c1`, the “activity change, negative = inhibition” value was -13.3% (inactive). On to `O=C(c1ccc(F)cc1)N1CCC[C@H](c2nc(-c3ccc(F)cc3)no2)C1`, for which the “activity change, negative = inhibition” value is 25.4% (inactive). Still for that read-out and setting: the same measure for `CCCCCCCCCCCCc1ccc(S(=O)(=O)Nc2nncs2)cc1`: -10.5% (inactive); for `COc1ccc(C(C)=O)c(O)c1`: 7.64% (inactive); for `O=C(C=Cc1ccc(CN(CCO)CCc2c[nH]c3ccccc23)cc1)NO`: -1.97% (inactive).

As to `COc1cc(C)c(C=CC(C)=CC=CC(C)=CC(=O)O)c(C)c1C`, the “activity change, negative = inhibition” value is -11.3% (inactive). With `C[C@H](O)[C@@H]1C(=O)N2C(C(=O)O)=C(S[C@@H]3CN[C@H](CNS(N)(=O)=O)C3)[C@@H](C)[C@@H]12`, the “activity change, negative = inhibition” value is -21.7% (inactive). In the case of `C#C[C@]1(O)CC[C@@H]2[C@@H]3CCC4=CC(=O)CC[C@@H]4[C@H]3CC[C@@]21CC`, the “activity change, negative = inhibition” value is -24.4% (inactive).

Source of the values: PubChem BioAssay (NCATS).
